Experimental data reported in PubChem BioAssay (NCI).
Where “and” joins values, the source holds several entries; their conditions need not be identical. Identical values can stand only once. About 83,000 compounds went through this panel and 20% of them were active in at least one assay; those are over-represented in the sample as a whole.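 Testing used 96-well plates and a 48-hour single-concentration exposure. Example: -40 means 40% of the starting cells died.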 Calls of active or inactive are those of the source. The calls were made as follows: active = growth percent below 10; inactive = the rest.

Test system: MDA-MB-468 breast
Assay: NCI-60 one-dose screen, 48 h (100 = growth as untreated, 0 = no growth, -100 = all killed)
Settings: 10 µM unless noted

| SMILES | growth |
| --- | --- |
| COc1cc2cc(Oc3ccc(NC(=O)Nc4cccc(C(F)(F)F)c4)cc3)c(C)nc2cc1OCCN1CCCCC1 | -68.7% (active) |
| CC1=C(C)C(=O)OC([C@](C)(O)[C@]2(O)CC[C@@]3(O)[C@@H]4C[C@H]5O[C@]56CC=CC(=O)[C@]6(C)[C@H]4CC[C@]23COC(=O)c2ccc(C)o2)C1 (stereo not given in full) | -55.6% (active) |
| O=C1C[C@H](Sc2nc(-c3ccc(F)cc3)cc(C(F)(F)F)n2)[C@H]2CO[C@@H]1O2 | 71.4% (inactive) |
| O=c1ccc2nc(-c3ccccc3)nn(-c3ccccn3)c-2c1 | -65.2% (active) |
| O=C(N/N=C/C[C@@H]1[C@@H](/C=C/[C@@H](O)COc2cccc(Cl)c2)[C@H](O)C[C@@H]1O)c1ccncc1 | 97.9% (inactive) |
| COc1cc2c(c(O)c1Br)C(=O)c1c(O)cc(C[C@H](C)O)cc1[C@H]2[C@H]1c2cc(C[C@H](C)O)cc(O)c2C(=O)c2c1cc(OC)c(Br)c2O | -14.5% (active) |
| CCn1cc(C2NC(=O)c3ccccc3N2)c2cccc(C)c21 (stereo not given) | 17.9% (inactive) |
| O[C@H](c1cc(C(F)(F)F)nc2c(C(F)(F)F)cccc12)[C@@H]1CCCCN1 | 27.3% (inactive) and -6.87% (active) |
| c1ccc(CNCCN(CCNCc2ccccn2)Cc2ccc3ccccc3c2)nc1 | -10% (active) |
| C=C(C)[C@@H]1CC[C@]2(CO)CC[C@]3(C)[C@H](CC[C@@H]4[C@@]5(C)C=C(C#N)C(=O)C(C)(C)[C@@H]5CC[C@]43C)[C@@H]12 | 8.08% (active) |
| O=C(O)c1ccc(-n2cc(CNc3cc(F)c(F)c(F)c3)c(-c3cccc(F)c3)n2)cc1 | 95.4% (inactive) |
| NC(CCl)=NCCC[C@H](N)C(=O)O | 91.8% (inactive) |
| N#Cc1c(-c2ccc(Cl)cc2)nc(SCc2ccccc2)nc1N1CCNCC1 | 10.3% (inactive) |
| O=C(CN1C(=O)S/C(=C\C(Cl)=C\c2ccccc2)C1=O)NC1CCS(=O)(=O)C1 (stereo not given) | 8.17% (active) |
| CN(C)c1ccc(Nc2c3ccccc3nc3ccccc23)cc1 | -27.5% (active) |
| Cn1c(=O)c2c(ncn2CC[N+](C)(C)C)n(C)c1=O | 101% (inactive) |
| COc1ccc(-c2nc(SCC(=O)Nc3ccc(C(C)=O)cc3)[nH]c(=O)c2C#N)cc1 | 105% (inactive) |
| CCCCCc1ccc(C)cc1OC(=O)CCl | 110% (inactive) |
| Cc1ccc2nc(-c3ccc(C(=O)N/N=C/c4ccc([N+](=O)[O-])cc4)cc3)[nH]c2c1 | 113% (inactive) |
| CC1=CCc2ccccc21 | 115% (inactive) |

| SMILES | growth |
| --- | --- |
| CN(C)CCOC(=O)Nc1ccc(Cc2ccc(NC(=O)OCCN(C)C)cc2)cc1 | 40.4% [100 µM] (inactive) |
| CCOc1ccc(NC(=S)N2CCC(CCCC3CCN(C(=S)Nc4ccc(OCC)cc4)CC3)CC2)cc1 | 58.7% (inactive) |
| COc1ccccc1-[n+]1cc(-c2ccc(-c3ccccc3)cc2)n2c1CCCCC2 | -23.5% (active) |
| CC(=O)c1ccc(NC(=O)Nc2ccc(S(=O)(=O)Nc3ccc(Cl)nn3)cc2)cc1 | 107% (inactive) |
| [2H]C([2H])([2H])Oc1ccc(/C=C/C(=O)/C=C(/C=C/c2ccc(OC([2H])([2H])[2H])c(OC([2H])([2H])[2H])c2OC([2H])([2H])[2H])OB(F)F)c(OC([2H])([2H])[2H])c1OC([2H])([2H])[2H] | 65% (inactive) |
| Cc1cc(O)c(C(C)C)cc1Cl | 114% (inactive) |
| Cc1ccc2nc3ccccc3c(NCc3ccccc3)c2c1 | -11% (active) |
| O=C(Oc1ccc(Cl)cc1[N+](=O)[O-])Oc1ccc(Cl)cc1[N+](=O)[O-] | 114% (inactive) |
| CCCCCCCCCCCCCCCCCCOc1ccccc1CC(=O)NCC[N+]1(C)CCOCC1 | 13.7% (inactive) |
| O=c1cc(Cl)nc2ccccn12 | 107% (inactive) |
| COc1ccc(-n2nc(C)c3c(Nc4ccc(NC(=O)Nc5ccc(Cl)c(C(F)(F)F)c5)cc4)ncnc32)cc1 | -19.9% (active) |
| OC1CCN(CCCOc2c3ccc(Cl)cc3nc3c2oc2ccc(Cl)cc23)CC1 | 1% (active) |
| Cc1ccc(-c2onc3c(=O)[nH]nc(-c4ccccc4)c23)cc1 | 29.5% (inactive) |
| CCNC(=O)Nc1ncccc1OCc1ccc(F)cc1 | 101% (inactive) |
| COc1ccc(C(Cn2ccnc2)Sc2ccc(Cl)c(Cl)c2)cc1 (stereo not given) | 63% (inactive) |
| CC(C)C(NC(=O)C1(NC(=O)OCc2ccccc2)CCCC1)C(=O)O (stereo not given) | 112% (inactive) |
| O=C(N=Nc1c(O)[nH]c2ccccc12)Nc1ccc(F)cc1 | 103% (inactive) |
| COCCc1n(Cc2ccc3ccccc3c2)c2ccccc2[n+]1Cc1ccc2ccccc2c1 | -23.4% (active) |
| C=CC(=O)N(C)[C@H]1C[C@H]2OC(C)(C1OC)n1c3ccccc3c3c4c(c5c6ccccc6n2c5c31)C(=O)NC4 (stereo not given in full) | -52.4% (active) |
| COc1ccc(NC(=S)Nc2ccccn2)cc1 | 104% (inactive) |
